Reference: PubChem BioAssay AID1159580 (chemical genetic matrix, 2015)
Where “and” joins values, the source holds several entries; their conditions need not be identical. Identical values can stand only once. About 2,000 (36%) of roughly 5,500 compounds were called active. Not shown: some 18% with an inconclusive outcome. Rule as the data show it: active = normalized growth mostly below about 0.91 (no sharp cut-off); inconclusive = no clear call, values can overlap the other calls; inactive = mostly above about 0.92. This is one part of the list.

Assay: chemical genetic growth profiling, strain panel (AID 1159580);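 also: tested at 20 µM; growth read once vehicle control cultures reached saturation at 30 °C; 1 = growth at the plate median or of vehicle wells; lower values mean less growth of the strain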
Details: S. cerevisiae deletion strains, growth OD

Measured: normalized growth

O=C(/C=C/c1ccc(O)c(O)c1)O[C@@H]1C[C@](O)(C(=O)O)C[C@@H](O)[C@H]1O
inactive: locus YAL021C, strain ccr4, stronger effect = lower value 1.05 | locus YAL026C, strain drs2, stronger effect = lower value 0.979 | locus YAL030W, strain snc1, stronger effect = lower value 0.983 | locus YBL061C, strain skt5, stronger effect = lower value 0.992 | locus YBR009C, strain hhf1, stronger effect = lower value 0.994 | locus YBR021W, strain FUR4, stronger effect = lower value 0.992 | locus YBR023C, strain chs3, stronger effect = lower value 1.03 | locus YBR171W, strain sec66, stronger effect = lower value 0.95 | locus YBR229C, strain ROT2, stronger effect = lower value 0.997 | locus YBR231C, strain swc5, stronger effect = lower value 0.956 | locus YBR279W, strain paf1, stronger effect = lower value 0.988 | locus YCL011C, strain gbp2, stronger effect = lower value 0.985 | locus YCL016C, strain dcc1, stronger effect = lower value 1.02 | locus YCL029C, strain bik1, stronger effect = lower value 1.02 | locus YCL061C, strain MRC1, stronger effect = lower value 1 | locus YCL069W, strain vba3, stronger effect = lower value 0.964 | locus YCR088W, strain abp1, stronger effect = lower value 0.968 | locus YDL005C, strain med2, stronger effect = lower value 0.966 | locus YDL035C, strain GPR1, stronger effect = lower value 0.984 | locus YDL040C, strain nat1, stronger effect = lower value 0.98 | locus YDL074C, strain BRE1, stronger effect = lower value 1.04 | locus YDL101C, strain DUN1, stronger effect = lower value 1.02 | locus YDL185W, strain tfp1, stronger effect = lower value 1.01 | locus YDL192W, strain arf1, stronger effect = lower value 1 | locus YDR001C, strain nth1, stronger effect = lower value 0.98 | locus YDR069C, strain doa4, stronger effect = lower value 0.97 | locus YDR101C, strain arx1, stronger effect = lower value 1.02 | locus YDR137W, strain rgp1, stronger effect = lower value 0.98 | locus YDR150W, strain NUM1, stronger effect = lower value 1.01 | locus YDR159W, strain sac3, stronger effect = lower value 0.915 | locus YDR162C, strain NBP2, stronger effect = lower value 1.01 | locus YDR195W, strain ref2 0.942 | locus YDR297W, strain sur2, stronger effect = lower value 0.99 | locus YDR318W, strain mcm21, stronger effect = lower value 1.01 | locus YDR334W, strain swr1, stronger effect = lower value 0.974 | locus YDR335W, strain msn5, stronger effect = lower value 0.973 | locus YDR388W, stronger effect = lower value 1.01 | locus YDR392W, strain spt3, stronger effect = lower value 0.997 | locus YDR502C, strain sam2, stronger effect = lower value 1.02 | locus YEL003W, strain gim4, stronger effect = lower value 0.976 | locus YEL037C, strain rad23, stronger effect = lower value 0.973 | locus YEL061C, strain CIN8 (second series), stronger effect = lower value 0.965 | locus YEL061C, strain CIN8, stronger effect = lower value 1.01 | locus YER015W, strain faa2, stronger effect = lower value 0.988 | locus YER016W, strain bim1, stronger effect = lower value 0.968 | locus YER110C, stronger effect = lower value 1.02 | locus YER111C, strain swi4, stronger effect = lower value 0.976 | locus YER155C, strain BEM2 (second series), stronger effect = lower value 0.993 | locus YER155C, strain BEM2, stronger effect = lower value 1.01 | locus YER167W, strain BCK2, stronger effect = lower value 1.01 | locus YFR010W, strain ubp6, stronger effect = lower value 0.972 | locus YGL078C, strain dbp3, stronger effect = lower value 1.01 | locus YGL086W, strain mad1, stronger effect = lower value 1.02 | locus YGL167C, strain pmr1, stronger effect = lower value 0.971 | locus YGL173C, strain kem1, stronger effect = lower value 0.959 | locus YGL227W, strain vid30, stronger effect = lower value 0.975 | locus YGL240W, strain doc1, stronger effect = lower value 0.962 | locus YGL248W, strain PDE1, stronger effect = lower value 1.01 | locus YGL253W, strain hxk2, stronger effect = lower value 0.949 | locus YGR078C, strain PAC10, stronger effect = lower value 1.03 | locus YGR135W, strain pre9, stronger effect = lower value 0.997 | locus YGR252W, strain gcn5, stronger effect = lower value 0.97 | locus YHR013C, strain ard1, stronger effect = lower value 0.997 | locus YHR027C, strain rpn1, stronger effect = lower value 0.985 | locus YHR030C, strain SLT2, stronger effect = lower value 1.01 | locus YHR079C, strain IRE1 (second series), stronger effect = lower value 1.01 | locus YHR079C, strain IRE1, stronger effect = lower value 1 | locus YHR094C, strain hxt1, stronger effect = lower value 1.02 | locus YHR129C, strain ARP1, stronger effect = lower value 1 | locus YHR142W, strain chs7, stronger effect = lower value 0.975 | locus YHR200W, strain rpn10, stronger effect = lower value 1.02 | locus YIL066C, strain RNR3, stronger effect = lower value 0.981 | locus YIL073C, strain SPO22, stronger effect = lower value 1.02 | locus YIL125W, strain kgd1, stronger effect = lower value 1.02 | locus YIR030C, strain dcg1, stronger effect = lower value 1.01 | locus YJL092W, strain hpr5, stronger effect = lower value 0.969 | locus YJL095W, strain BCK1 (second series), stronger effect = lower value 0.953 | locus YJL095W, strain BCK1, stronger effect = lower value 1.04 and 1.02 | locus YJL115W, strain asf1, stronger effect = lower value 0.992 | locus YJL129C, strain trk1, stronger effect = lower value 0.966 | locus YJL134W, strain LCB3, stronger effect = lower value 1.01 | locus YJL154C, strain vps35, stronger effect = lower value 0.976 | locus YJL164C, strain tpk1, stronger effect = lower value 1.01 | locus YJL166W, strain qcr8, stronger effect = lower value 0.974 | locus YJL168C, strain set2, stronger effect = lower value 1 | locus YJL187C, strain SWE1 (second series), stronger effect = lower value 1.03 | locus YJR043C, strain POL32, stronger effect = lower value 1.01 | locus YJR066W, strain TOR1, stronger effect = lower value 0.947 | locus YJR075W, strain HOC1, stronger effect = lower value 1.04
